Sampled rows, rich in hits. Any-hit rate of the full collection: about 1.7%.
mIDH1 inhibitor: qHTS for Inhibitors of mutant isocitrate dehydrogenase 1 (IDH1): qHTS; IDH1-R132H enzyme, NADPH consumption, diaphorase/resazurin fluorescence; Potency, µM (top dose mostly 76.6 µM), for inactives: at the highest dose activity change, negative = inhibition, most hits filed as inhibitors; hit rate 0.093% among 390,000; note: % is set by controls: 0 for no effect and ±100 for the full control effect; nearly all actives have a fitted effect of over 65% in size
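IDH1-R132H (0.5 ug/mL dispensed) in pH 7.5 Tris buffer was preincubated 30 min with compound, then given a substrate mix of 0.016 mM NADPH and 2 mM alpha-KG for 80 min at room temperature; remaining NADPH was read by diaphorase/resazurin fluorescence.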
GRP78 ERSR act: qHTS for Inducers of the Endoplasmic Reticulum Stress Response (ERSR) in Human Glioma: qHTS; U87-MG GRP78 promoter luciferase reporter, 16 h; Potency, µM, without a hit: top-dose activation, actives largely listed as activators; hit rate 0.02% among 420,000; note: series mostly up to about 76 µM; % of control where 0% means no effect; nearly all actives have a fitted effect of over 35% in size
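Stably transfected U87-MG glioma cells carrying a GRP78-based luciferase sensor; 16 h compound incubation. Luminescence end-point read 10 min after Bright-Glo addition at room temperature.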
TrxR1 substrate: qHTS Assay for Substrates of Mammalian Selenoprotein Thioredoxin Reductase 1 (TrxR1): qHTS | Thioredoxin reductase 1, cytoplasmic (Rattus norvegicus), O89049 | purified TrxR1 substrate turnover, NADPH consumption readout | Potency, µM (top dose mostly 114 µM), inactives show at the highest dose activity change, negative = substrate turnover | hit rate 0.01% among 390,000; note: % is set by controls: 0 for no effect and ±100 for the full control effect; nearly all actives have a fitted effect of over 50% in size
Target sequence (O89049 whole entry, looked up): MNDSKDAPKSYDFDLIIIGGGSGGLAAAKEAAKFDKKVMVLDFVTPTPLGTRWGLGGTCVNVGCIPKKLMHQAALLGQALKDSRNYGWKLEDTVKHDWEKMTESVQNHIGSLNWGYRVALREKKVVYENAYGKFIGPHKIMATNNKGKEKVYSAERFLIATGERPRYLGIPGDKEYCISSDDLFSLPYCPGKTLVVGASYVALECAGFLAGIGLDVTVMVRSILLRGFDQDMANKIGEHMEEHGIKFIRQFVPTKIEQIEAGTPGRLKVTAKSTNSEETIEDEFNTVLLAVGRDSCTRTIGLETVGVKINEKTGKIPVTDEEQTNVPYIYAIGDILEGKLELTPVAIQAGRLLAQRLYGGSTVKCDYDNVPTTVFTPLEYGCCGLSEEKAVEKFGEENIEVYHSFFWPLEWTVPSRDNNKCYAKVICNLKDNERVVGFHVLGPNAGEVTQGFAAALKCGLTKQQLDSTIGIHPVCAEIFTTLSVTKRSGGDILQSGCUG
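Rat TrxR1, dispensed at 90 nM, was prereduced with 400 uM NADPH (final) for 5 min at ~22 deg C, then incubated with compound 15 min before 400 uM selenite. A first-read NADPH fluorescence drop versus no-compound background flagged substrates.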
ALOX12 inh: Primary qHTS assay for inhibitors of human arachidonate 12S-lipoxygenase (ALOX12): Round 2; purified 12hLO, xylenol orange hydroperoxide absorbance; Potency, µM (titrated, usually from 108 µM), for inactives: at the highest dose activity change, negative = inhibition, hits mostly inhibitors; hit rate 1.1% among 580,000; note: % is set by controls: 0 for no effect and ±100 for the full control effect
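Purified human 12hLO (150 nM final) in 25 mM Hepes, 0.01% Triton X-100, pH 7.0 was preincubated 15 min at room temperature with compound. Then 40 uM arachidonic acid was added, 30 min. Hydroperoxide was read by Fe-XO absorbance ratio 573/405 nm.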
rTrxR1 inhibitor: qHTS Assay for Inhibitors of Mammalian Selenoprotein Thioredoxin Reductase 1 (TrxR1): qHTS | Potency, µM (highest dose often 114 µM), without a hit: at the top dose activity change, negative = inhibition, most hits filed as inhibitors | AID 588453, 2011 | recombinant rTrxR1, NADPH fluorescence consumption, selenite substrate | hit rate 1% among 390,000 | Thioredoxin reductase 1, cytoplasmic (Rattus norvegicus), O89049; note: % is set by controls: 0 for no effect and ±100 for the full control effect; nearly all actives have a fitted effect of over 65% in size
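Rat TrxR1 (90 nM in the dispensed reagent) was pre-reduced with 400 uM NADPH for 5 min at room temperature, then incubated with compound for 15 min. After 400 uM selenite was added, NADPH fluorescence (Ex 340/Em 450 nm) was followed for 8 min.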
Apoferritin bind: qHTS Assay for Identification of Novel General Anesthetics | Ferritin light chain (Equus caballus), P02791 | apoferritin/1-aminoanthracene competitive binding, fluorescence | Potency, µM (series often up to 77.5 µM), without a hit: at the highest dose activity change, negative = displacement, most hits filed as inhibitors | hit rate 0.074% among 350,000 | AID 485281, 2010; note: % is set by controls: 0 for no effect and ±100 for the full control effect; nearly all actives have a fitted effect of over 20% in size
Target sequence (P02791 2-175 limits assumed): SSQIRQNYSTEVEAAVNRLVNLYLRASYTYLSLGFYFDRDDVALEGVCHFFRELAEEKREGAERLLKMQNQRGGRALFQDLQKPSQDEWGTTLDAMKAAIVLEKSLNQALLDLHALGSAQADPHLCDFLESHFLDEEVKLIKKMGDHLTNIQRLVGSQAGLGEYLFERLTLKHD
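Read-out: endpoint 1-AMA fluorescence, excitation 380 nm and emission 535 nm, after compounds sit 10 min at room temperature with 10 uM horse-spleen apoferritin in 50% saturated 1-AMA/PBS. Values come from four-parameter Hill fits.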
Active calls of the source: *; ? = inconclusive; · = no result shown; ! = not confirmed by another sample; [ ] = another dose, or the depositor's remark. Calls come from the whole dose curve; as a rule, active = well fitted curve in the direction sought with a large enough effect; inconclusive = small, poorly fitted or top-dose-only effect, or another doubt; inactive = no such curve, though single readings can be large; an effect the other way counts as inactive or inconclusive. Potency is the fitted concentration of half-maximal effect.

SMILES | mIDH1 inhibitor | GRP78 ERSR act | TrxR1 substrate | ALOX12 inh | rTrxR1 inhibitor | Apoferritin bind
Cc1cc(C)c2c(CN3CCCCC3C)cc(=O)oc2c1 (centres undefined) | -5% | 4% | -12% | ? | -20% | -19%
COc1ccc(N2CCN(CC(O)COc3ccc(C(C)C)c(C)c3)CC2)cc1 (centres undefined) | -6% | -4% | -2% | 16µM* | 1% | -14%
O=C(Cn1sc2ccccc2c1=O)Nc1ccccc1 | 7% | -2% | · | 0.89µM* | · | ·
O=S(=O)(NCc1ccccc1)c1ccc(Cl)cc1 | 8% | -5% | -3% | 4% | -3% | ?
O=C(NCC1CCOc2ccccc2C1)c1cn(CCN2CCNCC2)nn1 (centres undefined) | · | · | · | -18% | · | ·
CC(=O)c1ccc(N2CCN(C(=O)c3nnn4c3COC(c3ccc(F)cc3)C4)CC2)cc1 (centres undefined) | · | · | · | 39% | · | ·
C=CCNC(=O)c1cn2c(n1)CN([S+](=O)([O-])c1cccc(OC)c1)CC2 | · | · | · | -5%[6.33 µM] | · | ·
CC(=O)Nc1ccc2nc(SCC(=O)O)sc2c1 | -7% | -5% | 2% | 150% | 3% | -3%
COc1ccc2[nH]c(C)c(C(=O)CN(C)CC(OC)OC)c2c1 | · | -5% | -2% | · | ? | ·
CN(C)C(=O)c1cccnc1OC1CCN(C(=O)CC2CCCCC2)C1 (centres undefined) | · | · | · | 7% | · | ·
COc1ccc2oc(=O)c(/C(C)=N/Nc3ccccc3)cc2c1 | 6% | -1% | 1% | 32µM* | ? | 184%
Cc1ccc(-c2nc(CS(=O)CC(=O)NC3CCCCC3)c(C)o2)cc1 (centres undefined) | 0% | -2% | 0% | 29% | ? | -16%
COc1ccccc1NC(=O)Cc1csc(NC(=S)Nc2ccccc2)n1 | -5% | -1% | -1% | 18µM* | ? | -10%
C/C=C\C=C/C(=O)Nc1cccc(C2=NOC3(C2)C[C@@H](C(N)=O)N(C(=O)/C=C/CC)C3)c1 (some centres undefined) | 4% | -1% | 0% | · | 16µM* | -17%
Cc1ccc(C)c(C(=O)CSc2n[nH]c(C)n2)c1 | 0% | -3% | -3% | -8% | 35µM* | -11%
COc1cccc(C2=CC(=O)CC(c3ccco3)C2)c1 (centres undefined) | 0% | 3% | 6%[57.1 µM] | 35µM* | -24%[57.1 µM] | ·
Nc1nnc(SCc2ccccc2Cl)s1 | 5% | -1% | -7% | · | -7% | 11µM*
CCN1c2cc(C(=O)NCc3cccc(C(F)(F)F)c3)ccc2C(=O)N2CCCCCC21 (centres undefined) | · | · | · | 7% | · | ·
COc1ccccc1/C=C/C=C1\Oc2c(ccc(O)c2CN2CCN(CCO)CC2)C1=O | 3% | 2% | 1% | -15% | 25µM* | 158%
C/C(CC(=O)Nc1ccc(Cl)c(Cl)c1)=N\NC(N)=S | 6% | -5% | -12% | 1µM* | ? | -22%
O=C(CCC(=O)c1cccs1)OCC(=O)c1ccc(F)cc1 | 0% | -1% | -4% | 1% | 10% | ·
O=C(NCc1ccco1)[C@@H]1Cc2nc[nH]c2CN1Cc1cc2ccccc2o1 | · | · | · | 72%[176 µM] | · | ·
Cc1cc(C)n(CC(=O)N2CCCCCCNC(=O)[C@@H]3CCCC[C@@H]32)n1 | · | · | · | 42% | · | ·
Cc1nc([N+](=O)[O-])c(NCCO)n1Cc1ccccc1 | -1% | -3% | 4%[57.1 µM] | -17% | -2%[57.1 µM] | -12%
Cc1noc(C)c1-c1nc(N2CCOCC2)c2ccccc2n1 | · | -3% | · | 40µM* | · | -15%
SMILES | mIDH1 inhibitor | GRP78 ERSR act | TrxR1 substrate | ALOX12 inh | rTrxR1 inhibitor | Apoferritin bind
CC(C)(C)NC(=O)C(c1ccc(Cl)cc1)N(Cc1ccco1)C(=O)CCl (centres undefined) | 2% | -2% | 4% | ? | 13µM* | -8%
CCC(C)C(N)C(=O)O (centres undefined) | · | -2% | · | · | · | ·
Oc1ccc(Nc2nc(-c3ccccc3F)nc3ccccc23)cc1 | 0% | -5% | -13% | 18µM*! | -27% | -3%
CSc1nn(Cc2ccc(F)cc2)c(N)c1S(=O)(=O)c1ccc(Cl)cc1 | -13% | 2% | 2%[57.1 µM] | ? | 23%[57.1 µM] | -7%
Nc1nccnc1C(=O)Nc1cccc(OCc2cccnc2)c1 | · | · | · | 10% | · | ·
O=[N+]([O-])C(=C1Nc2ccccc2N1)C(Cl)=C(Cl)Cl | 3% | 4% | -6% | ? | 11µM* | -9%
FC(F)(F)c1ccc(Cl)c(N/N=C/c2ccc(Cl)cc2Cl)c1 | · | · | · | 40µM* | · | ·
CCc1nnc(NS(=O)(=O)c2ccc(NC(=S)NC(=O)/C=C/c3ccccc3)cc2)s1 | -18% | -4% | -14% | 22µM* | -76% | 7%
N#Cc1c([N+](=O)[O-])cc([N+](=O)[O-])cc1S(=O)(=O)Cc1ccccc1 | 8% | -15% | ? | ? | 0.71µM* | ·
CC(C)OP(=O)(OC(C)C)C1(O)C(=O)Nc2ccc(Br)cc21 (centres undefined) | 10% | -5% | -1% | ? | 40µM* | -17%
O=C(CCc1ccccc1)c1c(O)cc(O)cc1O | 22% | 2% | 2% | ? | 20µM* | ?
Cc1ccc(C(=O)NC(=S)NNC(=O)COc2ccccc2C)cc1 | 2% | -1% | 9%[57.1 µM] | -26% | -3%[57.1 µM] | -11%
O=C(NS(=O)(=O)c1ccccc1)c1ccccc1 | 5% | -2% | 0% | ? | 7% | -13%
Nc1cc(=O)[nH]c(SCC(=O)N2N=C(c3ccc(Cl)cc3)CC2c2ccco2)n1 (centres undefined) | 2% | 1% | -9%[57.1 µM] | 40µM* | 2%[57.1 µM] | ?
Cc1ccc(C)c2[nH]c(=O)c(C(c3nnnn3C(C)(C)C)N3CC=C(c4ccc(F)cc4)CC3)cc12 (centres undefined) | 7% | -2% | 11%[0.457 µM] | -1% | 71µM* | -11%
Cc1cc(Cl)ccc1NC(=S)NCCC(c1ccccc1)c1ccccc1 | 8% | -9% | -12% | ? | -20% | 13%
CC1=Nc2cc(C(=O)O)ccc2Sc2ccc(Br)cc21 | 2% | 1% | 4% | 45µM* | 3% | -4%
Oc1ccc2ccccc2c1CNc1ccc(Br)cn1 | -1% | 4% | 5% | -4% | -17% | 0%
Cc1ccc(NS(=O)(=O)c2ccc(-c3coc(C)n3)cc2)cc1 | · | · | · | 3% | · | ·
O=C(CNc1cc(S(=O)(=O)N2CCCCC2)ccc1N1CCCCC1)Nc1ccc(F)cc1 | · | · | · | 10µM* | · | ·

Assay outcomes (PubChem BioAssay)
